Measurements from PubChem BioAssay (NCI).
Compounds without any hit were thinned out: in the full panel of roughly 79,000, 15% have a hit. The source made the active and inactive calls. No stated cut-off is given here; in the data, active means growth inhibition above about 70%; inactive means the rest.

Assay: NCI Yeast Anticancer Drug Screen. Data for the rad50 strain (AID 155);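 further: 0% = growth of vehicle-only cultures of the same strain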
Conditions: S. cerevisiae rad50 strain growth inhibition; at 50.0 µM (retest, dose inferred, filed as 5.0); stronger effect = higher value
Summary of the method: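 Yeast carrying a defined DNA repair defect were exposed to test compounds, and growth was compared with vehicle-treated controls to give percent inhibition.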

Row | Compound | growth inhibition
1 | c1ccc2nc3ccccc3nc2c1 | 64% (inactive)
2 | O=C(NCCCl)Nc1c2ccccc2nc2ccccc12 | 65% (inactive)
3 | CC1=C2CCC3C(CCC4(C)C(C(C)CCCC(C)C)CCC34)C2(C)CCC1=O (stereo not drawn) | -2% (inactive)
4 | Cc1cccc(Cl)c1NC(=O)/C=C/c1ccccc1 | 44% (inactive)
5 | O=C1/C(=C/c2ccc(Cl)cc2)CSC/C1=C\c1ccc(Cl)cc1 | 37% (inactive)
6 | CCOC(=O)c1c(N)sc2c1CCCCC2 | -118% (inactive)
7 | CC(C)NC(=O)O/N=C1\CCC2[C@@H]3CC=C4C[C@@H](OC(=O)NC(C)C)CC[C@]4(C)C3CC[C@]12C (stereo partly drawn) | 77% (active)
8 | COc1ccc2c(c1)c(=O)c1c(NCCN(C)C)ccc3nnn2c31 | 51% (inactive)
9 | CCCC(=O)N(C(=O)CCC)C1=C(Cl)C(=O)c2ccccc2C1=O | 64% (inactive)
10 | CN(C)C1C=CCC(c2ccccc2)C1[N+](=O)[O-] (stereo not drawn) | 83% (active)
11 | CC(=O)NC1C(=O)CC(c2ccccc2)N(C)C1c1ccccc1 (stereo not drawn) | 2% (inactive)
12 | CCCCC#CCCOC(=O)C#CCCCC | 6% (inactive)
13 | CC1C[C@]2(C)C(=S)Nc3ccccc3[C@@H]2Nc2ccccc21 (stereo partly drawn) | 43% (inactive)
14 | O=[N+]([O-])/C=C/c1c[nH]c2c1ccc1ccccc12 | 92% (active)
15 | CCC[CH2][Sn]([S][Sn]([CH2]CCC)([c]1ccccc1)[c]1ccccc1)([c]1ccccc1)[c]1ccccc1 | 94% (active)
16 | CCN(CC)CCCCNc1ccc(Cl)cc1 | 12% (inactive)
17 | C[n+]1c(/C=C\c2ccccc2)sc2ccccc21 | 89% (active)
18 | Cc1nnc2nc3c(nn12)c1ccccc1n3C | -54% (inactive)
19 | CS(=O)c1cc(=O)c2ccccc2s1 (stereo not drawn) | 85% (active)
20 | COC(=O)C1=C(C)NC(C)=C(C(=O)OC)C1c1ccc(NCc2ccccc2)c([N+](=O)[O-])c1 | 59% (inactive)

Row | Compound | growth inhibition
21 | C/C(=N/NC(=S)Nc1ccccc1Cl)c1ccccn1 | 19% (inactive)
22 | Nc1ccccc1Sc1ccc(C(F)(F)F)cc1[N+](=O)[O-] | 23% (inactive)
23 | COc1ccc2nc(-c3ccc(Cl)cc3)[nH]c2c1 | 88% (active)
24 | Cc1c(C)c(C)c(C(=O)c2ccccc2C(=O)NCCSC(C)(C)C)c(C)c1C | 49% (inactive)
25 | COC(=O)C(=O)C(C(=O)Nc1cccc(C)c1C)C1Sc2ccccc2NC1=O (stereo not drawn) | 99% (active)
26 | Cc1nc2c(O)c3c(c(O)c2nc1C)C1C=CC3CC1 | 83% (active)
27 | C[C@]12CCC(=O)C=C1CC[C@@H]1[C@@H]2[C@@H](O)C[C@@]2(C)[C@H]1CC[C@]2(O)C(=O)COC(=O)CCC1CCCC1 | 91% (active)
28 | CC(=O)OCCc1ccc(CCc2ccccc2)cc1 | 47% (inactive)
29 | COc1cc2c(cc1OC)C(=O)C(C)(c1ccccc1)NC2 (stereo not drawn) | 2% (inactive)
30 | CCCCCCC(/C=C/c1c(Cl)cccc1Cl)=N\O | 24% (inactive)
31 | O=C1OC(c2ccc(O)cc2)=C(c2ccccc2)C1c1ccccc1 (stereo not drawn) | 36% (inactive)
32 | c1cc[c]([Ge]([O]c2cccc3cccnc23)([c]2ccccc2)[c]2ccccc2)cc1 | 10% (inactive)
33 | CCCCCCCCCCCCCCCCCCOP(=O)([O-])OCC[N+](C)(C)C | 99% (active)
34 | Cc1noc(NS(=O)(=O)c2ccc(NCc3c4ccccc4nc4cc(Cl)ccc34)cc2)c1C | -13% (inactive)
35 | CCC(=NCCCCCCN=C(CC)c1cc(C)cc([N+](=O)[O-])c1O)c1cc(C)cc([N+](=O)[O-])c1O.[Fe] | 46% (inactive)
36 | O=C(O)c1ccc([N+](=O)[O-])cc1.[Ag] | 99% (active)
37 | O=C1C(=O)c2ccccc2C(O)=C1C(c1ccccc1)c1ccccc1 | 82% (active)
38 | CC(=O)SC1C(=O)N(C)C(SC(C)=O)C(=O)N1C (stereo not drawn) | -21% (inactive)
39 | COc1ccc2c(c1)CN([C@@H](C)[C@H]1CC[C@H]3[C@@H]4CC[C@H]5C[C@@H](O)CC[C@]5(C)[C@H]4CC[C@]13C)CO2 | 99% (active)

Same assay, conditions: S. cerevisiae rad50 strain growth inhibition; at 50.0 µM; stronger effect = higher value

Row | Compound | growth inhibition
40 | c1ccc2nc3ccccc3nc2c1 | 77.5% (active)
41 | O=C(NCCCl)Nc1c2ccccc2nc2ccccc12 | 72% (active)
42 | CC1=C2CCC3C(CCC4(C)C(C(C)CCCC(C)C)CCC34)C2(C)CCC1=O (stereo not drawn) | 41% (inactive)
43 | Cc1cccc(Cl)c1NC(=O)/C=C/c1ccccc1 | -22.1% (inactive)
44 | O=C1/C(=C/c2ccc(Cl)cc2)CSC/C1=C\c1ccc(Cl)cc1 | 2.35% (inactive)
45 | CCOC(=O)c1c(N)sc2c1CCCCC2 | 47% (inactive)
46 | CC(C)NC(=O)O/N=C1\CCC2[C@@H]3CC=C4C[C@@H](OC(=O)NC(C)C)CC[C@]4(C)C3CC[C@]12C (stereo partly drawn) | 83% (active)
47 | COc1ccc2c(c1)c(=O)c1c(NCCN(C)C)ccc3nnn2c31 | 28.2% (inactive)
48 | CCCC(=O)N(C(=O)CCC)C1=C(Cl)C(=O)c2ccccc2C1=O | 29.9% (inactive)
49 | CN(C)C1C=CCC(c2ccccc2)C1[N+](=O)[O-] (stereo not drawn) | 93.2% (active)
50 | CC(=O)NC1C(=O)CC(c2ccccc2)N(C)C1c1ccccc1 (stereo not drawn) | 7.55% (inactive)
51 | CCCCC#CCCOC(=O)C#CCCCC | 30% (inactive)
52 | CC1C[C@]2(C)C(=S)Nc3ccccc3[C@@H]2Nc2ccccc21 (stereo partly drawn) | 21.9% (inactive)
53 | O=[N+]([O-])/C=C/c1c[nH]c2c1ccc1ccccc12 | 84.4% (active)
54 | CCC[CH2][Sn]([S][Sn]([CH2]CCC)([c]1ccccc1)[c]1ccccc1)([c]1ccccc1)[c]1ccccc1 | 99.3% (active)
55 | CCN(CC)CCCCNc1ccc(Cl)cc1 | 38.2% (inactive)
56 | C[n+]1c(/C=C\c2ccccc2)sc2ccccc21 | 82.8% (active)
57 | Cc1nnc2nc3c(nn12)c1ccccc1n3C | 46.3% (inactive)
58 | CS(=O)c1cc(=O)c2ccccc2s1 (stereo not drawn) | 98.2% (active)
59 | COC(=O)C1=C(C)NC(C)=C(C(=O)OC)C1c1ccc(NCc2ccccc2)c([N+](=O)[O-])c1 | 16.9% (inactive)

Row | Compound | growth inhibition
60 | C/C(=N/NC(=S)Nc1ccccc1Cl)c1ccccn1 | 70.4% (active)
61 | Nc1ccccc1Sc1ccc(C(F)(F)F)cc1[N+](=O)[O-] | 99.1% (active)
62 | COc1ccc2nc(-c3ccc(Cl)cc3)[nH]c2c1 | 72.7% (active)
63 | Cc1c(C)c(C)c(C(=O)c2ccccc2C(=O)NCCSC(C)(C)C)c(C)c1C | 82.6% (active)
64 | COC(=O)C(=O)C(C(=O)Nc1cccc(C)c1C)C1Sc2ccccc2NC1=O (stereo not drawn) | 51.1% (inactive)
65 | Cc1nc2c(O)c3c(c(O)c2nc1C)C1C=CC3CC1 | 64% (inactive)
66 | C[C@]12CCC(=O)C=C1CC[C@@H]1[C@@H]2[C@@H](O)C[C@@]2(C)[C@H]1CC[C@]2(O)C(=O)COC(=O)CCC1CCCC1 | 83.9% (active)
67 | CC(=O)OCCc1ccc(CCc2ccccc2)cc1 | 40.3% (inactive)
68 | COc1cc2c(cc1OC)C(=O)C(C)(c1ccccc1)NC2 (stereo not drawn) | 91.9% (active)
69 | CCCCCCC(/C=C/c1c(Cl)cccc1Cl)=N\O | 83.4% (active)
70 | O=C1OC(c2ccc(O)cc2)=C(c2ccccc2)C1c1ccccc1 (stereo not drawn) | 99.4% (active)
71 | c1cc[c]([Ge]([O]c2cccc3cccnc23)([c]2ccccc2)[c]2ccccc2)cc1 | 73% (active)
72 | CCCCCCCCCCCCCCCCCCOP(=O)([O-])OCC[N+](C)(C)C | 90.5% (active)
73 | Cc1noc(NS(=O)(=O)c2ccc(NCc3c4ccccc4nc4cc(Cl)ccc34)cc2)c1C | 98.5% (active)
74 | CCC(=NCCCCCCN=C(CC)c1cc(C)cc([N+](=O)[O-])c1O)c1cc(C)cc([N+](=O)[O-])c1O.[Fe] | 80.9% (active)
75 | O=C(O)c1ccc([N+](=O)[O-])cc1.[Ag] | 98.8% (active)
76 | O=C1C(=O)c2ccccc2C(O)=C1C(c1ccccc1)c1ccccc1 | 53.5% (inactive)
77 | CC(=O)SC1C(=O)N(C)C(SC(C)=O)C(=O)N1C (stereo not drawn) | 95.8% (active)
78 | COc1ccc2c(c1)CN([C@@H](C)[C@H]1CC[C@H]3[C@@H]4CC[C@H]5C[C@@H](O)CC[C@]5(C)[C@H]4CC[C@]13C)CO2 | 99% (active)
